Growth inhibition, inhibition and outcome data for 21 compounds are collected here from PubChem BioAssay.

Assay [1] is described as follows: antimalarial activity against Dd2 strain (AID 2302;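 active = growth inhibition above 50% at the single 2 µM test dose, taken to imply half-maximal potency below 2 µM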;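 also: 0% = DMSO untreated growth and 100% = chloroquine plus artemisinin killed control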). Conditions: P. falciparum Dd2 in RBCs, LDH growth readout, 72 h; at 2 µM; stronger effect = higher value.
The nature of assay [2]: human hepatoma cell viability loss – ATP luminescence, cytotoxicity control for P. falciparum antimalarial project, primary screen (AID 2303;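 active = inhibition above 50%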;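 also: 0% = DMSO wells and 100% = digitonin-killed cells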). Particulars: HepG2 viability, 24-48 h, at 10 µM, stronger effect = higher value.
Assay [3] concerns the target L-lactate dehydrogenase (Plasmodium falciparum (isolate CDC / Honduras)) (UniProt Q27743). The experiment in a line: PfLDH activity inhibition – cell lysate, 3D7 strain, counter-screen for P. falciparum growth inhibition project (AID 2304).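 Also: 0% = vehicle and 100% = reference inhibitor.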 Conditions: P. falciparum 3D7 crude extract, LDH APAD/NBT absorbance; at 2 µM; stronger effect = higher value. Background: The purpose of a counterscreen is to sort out artefacts and off-target activity.

The nature of assay [4]: inhibition of 3D7 malaria parasite growth – strain 3D7 (AID 2306).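 Also: 0% = DMSO wells and 100% = chloroquine plus artemisinin control wells.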 Conditions: P. falciparum 3D7 erythrocytic growth, LDH absorbance, 72 h; at 2 µM; stronger effect = higher value.
Assay [5] concerns the target Calcium-dependent protein kinase 1 (Plasmodium falciparum (isolate 3D7)) (UniProt P62344). The experiment in a line: PfCDPK1 kinase inhibitors, biochemical, TCAMS library (AID 1159585; cut-off not given, nearly all actives have IC50 up to about 0.98 µM;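 also: inhibitors leave more ATP so luminescence rises with inhibition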). Particulars: recombinant PfCDPK1, Kinase-Glo ATP depletion luminescence.
Assay [6] addresses Plasmodium falciparum protein kinase 6 (PK6, PF3D7_1337100) (UniProt Q8IDW1). Briefly: PfPK6 kinase inhibitors, biochemical, TCAMS library (AID 1159586). Conditions: recombinant PfPK6, Kinase-Glo ATP depletion luminescence. (In general: In Kinase-Glo more light means more ATP remaining.)
For assay [7], the target named is Protein kinase 7 (PK7), Plasmodium falciparum 3D7 (PF3D7_0213400) (UniProt Q7YTF7). Briefly: inhibition of Plasmodium PK7 catalytic activity – biochemical, TCAMS antimalarial set, Kinase-Glo luminescence (AID 1159587). Conditions: recombinant PfPK7, Kinase-Glo ATP depletion luminescence.
The target of assay [8] is Calcium-dependent protein kinase 4 (Plasmodium falciparum (isolate 3D7)) (UniProt Q8IBS5). The experiment in a line: PfCDPK4 kinase inhibitors, biochemical, TCAMS library (AID 1159588; cut-off not given, nearly all actives have IC50 up to about 0.91 µM). Particulars: recombinant PfCDPK4, Kinase-Glo ATP depletion luminescence.

Molecules are shown by their SMILES. Values without a mark were called inactive. For part of these data: Results with a measured potency or affinity are listed apart. Activity calls are given as the source filed them. Unless noted, no rule for the calls is given here.

Protein kinase 7 (PK7), Plasmodium falciparum 3D7 (PF3D7_0213400), sequence (Q7YTF7 1-343): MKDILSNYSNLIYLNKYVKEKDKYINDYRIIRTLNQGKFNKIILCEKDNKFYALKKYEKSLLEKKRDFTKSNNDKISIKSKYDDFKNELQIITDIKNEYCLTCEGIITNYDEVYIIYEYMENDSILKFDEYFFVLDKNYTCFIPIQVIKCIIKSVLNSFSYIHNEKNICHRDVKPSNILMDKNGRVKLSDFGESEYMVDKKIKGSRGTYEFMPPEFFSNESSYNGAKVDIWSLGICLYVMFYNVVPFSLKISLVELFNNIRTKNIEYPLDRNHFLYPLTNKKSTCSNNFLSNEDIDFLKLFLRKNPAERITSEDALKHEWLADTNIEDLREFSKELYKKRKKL
Calcium-dependent protein kinase 1 (Plasmodium falciparum (isolate 3D7)), sequence (P62344 whole entry, looked up): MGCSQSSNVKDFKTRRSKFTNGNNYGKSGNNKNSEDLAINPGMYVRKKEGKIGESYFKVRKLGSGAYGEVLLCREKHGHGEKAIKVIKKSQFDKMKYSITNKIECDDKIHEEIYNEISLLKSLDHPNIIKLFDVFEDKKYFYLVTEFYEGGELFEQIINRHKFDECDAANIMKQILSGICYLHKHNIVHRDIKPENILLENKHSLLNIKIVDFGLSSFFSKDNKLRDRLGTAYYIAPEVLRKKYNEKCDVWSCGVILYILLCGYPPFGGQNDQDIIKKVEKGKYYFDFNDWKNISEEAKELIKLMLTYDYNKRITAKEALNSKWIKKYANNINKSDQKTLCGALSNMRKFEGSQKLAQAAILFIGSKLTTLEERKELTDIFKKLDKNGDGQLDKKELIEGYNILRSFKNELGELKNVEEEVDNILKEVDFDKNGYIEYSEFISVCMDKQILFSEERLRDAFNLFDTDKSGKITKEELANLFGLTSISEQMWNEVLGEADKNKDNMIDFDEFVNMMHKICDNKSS
L-lactate dehydrogenase (Plasmodium falciparum (isolate CDC / Honduras)), sequence (Q27743 whole entry, looked up): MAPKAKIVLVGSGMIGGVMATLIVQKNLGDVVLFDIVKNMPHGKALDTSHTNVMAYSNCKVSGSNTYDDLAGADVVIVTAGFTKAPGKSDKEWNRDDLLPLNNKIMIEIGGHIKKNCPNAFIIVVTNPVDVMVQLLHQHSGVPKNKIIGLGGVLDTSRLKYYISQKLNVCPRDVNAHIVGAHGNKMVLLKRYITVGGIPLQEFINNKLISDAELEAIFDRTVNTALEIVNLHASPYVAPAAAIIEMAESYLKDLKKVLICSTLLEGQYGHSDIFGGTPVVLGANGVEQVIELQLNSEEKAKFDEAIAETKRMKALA
Plasmodium falciparum protein kinase 6 (PK6, PF3D7_1337100), sequence (Q8IDW1 1-305): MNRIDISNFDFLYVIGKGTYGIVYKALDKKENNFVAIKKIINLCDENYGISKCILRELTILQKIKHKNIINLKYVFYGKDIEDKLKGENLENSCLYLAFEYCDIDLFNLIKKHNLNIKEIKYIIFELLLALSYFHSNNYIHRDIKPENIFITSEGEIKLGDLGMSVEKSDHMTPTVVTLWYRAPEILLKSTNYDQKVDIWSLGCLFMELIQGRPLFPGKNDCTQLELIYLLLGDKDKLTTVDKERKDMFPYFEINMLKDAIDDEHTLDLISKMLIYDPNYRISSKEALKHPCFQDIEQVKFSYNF
Calcium-dependent protein kinase 4 (Plasmodium falciparum (isolate 3D7)), sequence (Q8IBS5 whole entry, looked up): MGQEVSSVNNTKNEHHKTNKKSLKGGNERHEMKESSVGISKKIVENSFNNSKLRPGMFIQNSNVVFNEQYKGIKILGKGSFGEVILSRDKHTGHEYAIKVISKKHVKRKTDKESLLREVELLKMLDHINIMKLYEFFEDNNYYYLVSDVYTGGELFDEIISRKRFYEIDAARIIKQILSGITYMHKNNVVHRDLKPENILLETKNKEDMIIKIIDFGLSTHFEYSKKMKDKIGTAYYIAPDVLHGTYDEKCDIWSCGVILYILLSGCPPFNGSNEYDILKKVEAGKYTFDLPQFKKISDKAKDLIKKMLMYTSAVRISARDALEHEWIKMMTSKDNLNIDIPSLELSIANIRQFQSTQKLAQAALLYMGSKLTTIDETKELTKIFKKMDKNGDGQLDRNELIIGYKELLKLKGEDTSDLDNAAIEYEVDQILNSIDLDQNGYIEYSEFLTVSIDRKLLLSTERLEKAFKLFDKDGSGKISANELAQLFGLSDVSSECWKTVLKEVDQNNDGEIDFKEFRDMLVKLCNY

In general, inhibition refers to the change of the read-out against control, counted positive when it falls. For `CCN(CCCN1CCCCC1)c1cc(C)nc(Nc2cccc3c2CCCC3)n1`, the growth inhibition in assay [1] is 46%; in assay [4] it was 92% (active). Also, the inhibition was 60% (active) in assay [2] and -3% in assay [3]. Moreover, the outcome in assay [5], in assay [6], in assay [7] and in assay [8] was inactive.

With `CC(C)Sc1nc2c(c(=O)n1CCc1ccccc1)C1(CCCCC1)Cc1ccccc1-2`, the growth inhibition in assay [1] was 5%; in assay [4], 92% (active). Moreover, the results for the inhibition in assay [2] and in assay [3] were 8% and 1%, respectively. In addition, the outcome in assay [5], in assay [6], in assay [7] and in assay [8] was inactive.

Consider `O=[N+]([O-])c1cccc(-c2ccc(C=NNc3cc(N4CCCC4)nc(N4CCCC4)n3)o2)c1`, for which the growth inhibition was 67% (active) in assay [1] and 100% (active) in assay [4]. Besides, the figures for the inhibition in assay [2] and in assay [3] were -6% and 0%, respectively. In addition, the result in assay [5], in assay [6], in assay [7] and in assay [8] was inactive.

As for `c1ccc(N2CCN(c3cc(-c4cccnc4)nc(-c4ccncc4)n3)CC2)nc1`, the growth inhibition in assay [1] is 22%; in assay [4] it was 99% (active). Also, the inhibition in assay [2] is 22%; in assay [3] it was -2%. In addition, the outcome in assay [5], in assay [6], in assay [7] and in assay [8] was inactive.

Take `Nc1nc(N)c2cc3ccc(OCc4ccccc4)cc3nc2n1`: the growth inhibition is 75% (active) in assay [1] and 100% (active) in assay [4]. The values for the inhibition in assay [2] and in assay [3] were 78% (active) and 0%, respectively. Also, the result in assay [5], in assay [6], in assay [7] and in assay [8] was inactive.

On to `COc1ccc(NC(=O)[C@H](CC(C)C)Nc2cc(C)nc(NCCc3ccc(F)cc3)n2)cc1`, for which the growth inhibition in assay [1] is 79% (active); in assay [4] it was 100% (active). Further, the inhibition was 1% in assay [2] and -3% in assay [3]. Moreover, the result in assay [5], in assay [6], in assay [7] and in assay [8] was inactive.

As to `c1ccc(CCNc2nc(NCC(c3ccccc3)c3ccccc3)c3[nH]cnc3n2)cc1`, the growth inhibition is 95% (active) in assay [1] and 100% (active) in assay [4]. In addition, the figures for the inhibition in assay [2] and in assay [3] were 9% and -1%, respectively. For the same compound, the result in assay [5], in assay [6], in assay [7] and in assay [8] was inactive.

As to `O=C(NC1CCC1)C1CCN(C(c2ccccc2)c2cc(F)cc(F)c2)CC1` (stereo not drawn), the growth inhibition in assay [1] was 72% (active); in assay [4] it was 94% (active). In addition, the inhibition in assay [2] was 0%; in assay [3], -2%. The outcome in assay [5], in assay [6], in assay [7] and in assay [8] was inactive.

As to `CC(C)CNCc1cccc(-c2ccc(CN(CCCN3CCN(C)CC3)C(=O)CCC3CCCC3)cc2)c1`, the growth inhibition in assay [1] is 89% (active); in assay [4], 98% (active). Moreover, the inhibition was 82% (active) in assay [2] and 0% in assay [3]. Besides, the result in assay [5], in assay [6], in assay [7] and in assay [8] was inactive.

Take `O=C(NCCCCNCC(Cc1cccc(O)c1)c1ccccc1)c1ccc(NC(=O)c2ccc(Cl)cc2)cc1` (stereo not drawn): the growth inhibition in assay [1] was 1%; in assay [4] it was 96% (active). Moreover, the results for the inhibition in assay [2] and in assay [3] were -1% and 2%, respectively. The outcome in assay [5], in assay [6], in assay [7] and in assay [8] was inactive.

Consider `Brc1ccc(Nc2nc3ccccc3nc2Nc2ccc(Br)cc2)cc1`, for which the growth inhibition in assay [1] was 100% (active); in assay [4] it was 101% (active). Besides, the inhibition in assay [2] is 18%; in assay [3], -2%. Moreover, the outcome in assay [5], in assay [6], in assay [7] and in assay [8] was inactive.

Consider `CCCCCCN1CCC(NCc2cccc([N+](=O)[O-])c2)CC1`, for which the growth inhibition was 16% in assay [1] and 100% (active) in assay [4]. Further, the inhibition was -2% in assay [2] and 0% in assay [3]. Besides, the outcome in assay [5], in assay [6], in assay [7] and in assay [8] was inactive.

Regarding `O=[N+]([O-])c1ccccc1C=NNc1c2c(nc3ccccc13)CCCC2`, the growth inhibition in assay [1] is 99% (active); in assay [4], 97% (active). The inhibition in assay [2] is -2%; in assay [3] it was -3%. The outcome in assay [5], in assay [6], in assay [7] and in assay [8] was inactive.

For `O=C(NC1CCN(Cc2ccc3c(c2)OCCO3)CC1)c1ccc(-c2cccc(Cl)c2)s1`, the growth inhibition in assay [1] is 9%; in assay [4], 93% (active). Moreover, the figures for the inhibition in assay [2] and in assay [3] were 46% and -5%, respectively. For the same compound, the result in assay [5], in assay [6], in assay [7] and in assay [8] was inactive.

Regarding `CCCCN1C(=O)C(c2ccccc2)(c2ccccc2)N=C1N`, the figures for the growth inhibition in assay [1] and in assay [4] were 34% and 87% (active), respectively. Besides, the values for the inhibition in assay [2] and in assay [3] were 19% and 7%, respectively. For the same compound, the result in assay [5], in assay [6], in assay [7] and in assay [8] was inactive.

`Cc1ccc(O)cc1Nc1ccnc2ccc(-c3cccc(CN(C)C)c3)cc12`: the growth inhibition in assay [1] was 99% (active); in assay [4], 101% (active). The inhibition in assay [2] was -3%; in assay [3], 1%. Also, the outcome in assay [5], in assay [6], in assay [7] and in assay [8] was inactive.

Take `Fc1ccc(CNc2nc(-c3ccc(F)c(C(F)(F)F)c3)n(-c3cccc(C(F)(F)F)c3)n2)cc1`: the growth inhibition in assay [1] was 80% (active); in assay [4] it was 95% (active). For the same compound, the results for the inhibition in assay [2] and in assay [3] were 0% and -1%, respectively. Moreover, the result in assay [5], in assay [6], in assay [7] and in assay [8] was inactive.

With `CCn1c(Sc2ccc(C#N)c([N+](=O)[O-])c2)nnc1-c1cc(OC)cc(OC)c1`, the growth inhibition was 82% (active) in assay [1] and 93% (active) in assay [4]. The inhibition in assay [2] is 7%; in assay [3] it was -2%. For the same compound, the result in assay [5], in assay [6], in assay [7] and in assay [8] was inactive.

Take `COc1ccc2nccc([C@@H](O)CN3CCC(NCc4cc5ccccc5s4)CC3)c2c1`: the growth inhibition in assay [1] is 53% (active); in assay [4] it was 97% (active). In addition, the inhibition was 8% in assay [2] and 3% in assay [3]. Besides, the outcome in assay [5], in assay [6], in assay [7] and in assay [8] was inactive.

Consider `COc1ccc(CN2CCCN(Cc3ccc(C(=O)Nc4ccc(Cl)cc4)cc3)CC2)cc1`, for which the growth inhibition in assay [1] was 3%; in assay [4], 91% (active). The inhibition in assay [2] is 46%; in assay [3], 0%. Besides, the outcome in assay [5], in assay [6], in assay [7] and in assay [8] was inactive.

`CNC(=O)c1cc(NCCCNCc2ccc(Cl)c(C(F)(F)F)c2)nc2ccccc12`: the growth inhibition in assay [1] is 7%; in assay [4], 91% (active). Moreover, the inhibition in assay [2] was 25%; in assay [3], -1%. For the same compound, the outcome in assay [5], in assay [6], in assay [7] and in assay [8] was inactive.
